From PMC5540273 (PLoS ONE, 2017) come the findings set out here.

SMILES strings stand for the structures. Where two headings read alike, the source gives them in different places.

For one assay, the system named is T1, GRK2.
T1 construct: gene ADRBK1
The conditions noted are these: concentration: 1 μM, replicates: in singlicate; n = 1.

The next assay has as its system T2, GRK3.
T2 construct: gene ADRBK2
The conditions noted are these: concentration: 1 μM, replicates: in singlicate; n = 1.

In the next assay the test system is GRK4. Conditions: concentration: 1 μM, replicates: in singlicate; n = 1.
For another assay, the system named is GRK7. Conditions: concentration: 1 μM, replicates: in singlicate; n = 1.
The subject of another assay is GSK3A. The conditions noted are these: concentration: 1 μM, replicates: in singlicate; n = 1.
The next assay concerns GSK3B. The conditions noted are these: n = 1.
The test system of the next assay is T3, HASPIN.
T3 construct: gene GSG2
The conditions noted are these: concentration: 1 μM, replicates: in singlicate; n = 1.

The subject of another assay is HCK. The conditions noted are these: concentration: 1 μM, replicates: in singlicate; n = 1.
Another assay has as its system HIPK1. Conditions: concentration: 1 μM, replicates: in singlicate; n = 1.
In another assay the test system is HIPK2. Conditions: concentration: 1 μM, replicates: in singlicate; n = 1.
The mark [1] stands for this setting: concentration: 1 μM, replicates: in singlicate.
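Further: KINOMEscan kinase panel screen.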

With `COc1ccc(-c2cc3c(C)nc(N)nc3n([C@H]3CC[C@H](OCCO)CC3)c2=O)cn1`, the “%Inh” value in the assay on GRK2 amounted to 17%; in the assay with GRK3, 0%; with GRK4 it was 1%; in the assay with GRK7, 1%; in the assay with GSK3A it was 0%; with GSK3B (setting [1]), 1%. In addition, the “%Inh” value amounted to 33% in the assay with HASPIN, 13% with HCK, 17% in the assay with HIPK1 and 0% in the assay on HIPK2.
Turning to `CCC(=O)c1c(-c2ccccc2)c2cc(Cl)ccc2c(=O)n1Cc1cc(S(C)(=O)=O)n(CCC(C)(C)O)n1`, the “%Inh” value in the assay with GRK2 is 0%; in the assay on GRK3, 0%; in the assay with GRK4, 0%; with GRK7, 29%; in the assay on GSK3A it was 0%; with GSK3B (setting [1]) it was 0%. Further, the “%Inh” value in the assay with HASPIN was 43%; in the assay on HCK it was 10%; in the assay with HIPK1, 33%; in the assay on HIPK2, 29%.
`Nc1n[nH]c2nnc(-c3ccccc3)c(-c3ccccc3)c12` [GW554060]: the “%Inh” value amounted to 0% in the assay on GRK2; 44% in the assay with GRK3; 6% with GRK4; 0% in the assay on GRK7; 91% in the assay on GSK3A; 42% with GSK3B (1 µM). For the same compound, the “%Inh” value was 10% in the assay on HASPIN, 0% in the assay on HCK, 50% with HIPK1 and 86% with HIPK2.
For the compound `O=C(Nc1ccc2c(c1)OCO2)NC1CCN(c2ccnc(NCc3ccc(F)cc3)n2)CC1` [GSK1379859], the “%Inh” value was 0% in the assay with GRK2; 0% with GRK3; 0% in the assay with GRK4; 0% in the assay on GRK7; 2% in the assay on GSK3A; 8% in the assay on GSK3B (setting [1]). Besides, the “%Inh” value in the assay on HASPIN, in the assay with HCK, in the assay with HIPK1 and in the assay with HIPK2 was 0% in each case.
Regarding `COc1cc2ncn(-c3cc(OCCCc4ccccc4)c(C(N)=O)s3)c2cc1OC` [GSK205189], the “%Inh” value with GRK2 is 0%; in the assay with GRK3 it was 0%; in the assay with GRK4, 13%; in the assay with GRK7, 0%; in the assay with GSK3A, 10%; with GSK3B (setting [1]), 0%. In addition, the “%Inh” value in the assay on HASPIN was 0%; with HCK, 4%; in the assay with HIPK1, 9%; in the assay with HIPK2, 0%.
Turning to `CCCNC(=O)Nc1ccc(Oc2ncnc3ccn(C)c23)cc1`, the “%Inh” value in the assay with GRK2 is listed as 40%; in the assay with GRK3 it was 0%; in the assay with GRK4, 6%; in the assay with GRK7, 29%; with GSK3A, 0%; in the assay on GSK3B (setting [1]), 21%. Further, the “%Inh” value with HASPIN amounted to 41%; in the assay on HCK, 7%; with HIPK1 it was 35%; in the assay with HIPK2 it was 29%.
As for `Cc1c(Cn2c(C)nn3c(=O)cc(N4CCO[C@H](C)C4)nc23)cccc1C(F)(F)F` [GSK2373690], the “%Inh” value in the assay with GRK2 is 0%; in the assay on GRK3, 18%; with GRK4, 3%; in the assay with GRK7, 0%; in the assay on GSK3A, 13%; in the assay on GSK3B (setting [1]), 6%. In addition, the “%Inh” value with HASPIN is 0%; in the assay on HCK, 0%; with HIPK1, 13%; in the assay on HIPK2 it was 0%.
On to `Nc1ncnc2c1ncn2-c1cccc(F)c1` [SKF-97560], for which the “%Inh” value in the assay with GRK2 came out at 61%; in the assay on GRK3, 40%; with GRK4 it was 0%; in the assay on GRK7 it was 4%; in the assay with GSK3A, 18%; in the assay with GSK3B (setting [1]), 13%. In addition, the “%Inh” value in the assay on HASPIN came to 45%; in the assay with HCK it was 0%; in the assay on HIPK1, 12%; in the assay on HIPK2, 16%.
`COc1cccc(-n2cnc3c(N)ncnc32)c1` [SKF-97416]: the “%Inh” value in the assay with GRK2 is recorded as 0%; in the assay with GRK3, 11%; with GRK4, 10%; in the assay with GRK7 it was 27%; in the assay with GSK3A, 0%; in the assay with GSK3B (setting [1]), 35%. For the same compound, the “%Inh” value is given as 0% in the assay on HASPIN, 8% in the assay with HCK, 18% with HIPK1 and 22% in the assay on HIPK2.
For `Cc1cccc(-c2cc(-c3c[nH]nc3-c3ccccn3)ccn2)c1` [GW679395], the “%Inh” value in the assay with GRK2 came out at 0%; in the assay with GRK3, 39%; with GRK4, 0%; with GRK7, 0%; in the assay with GSK3A, 17%; in the assay on GSK3B (setting [1]), 7%. For the same compound, the “%Inh” value with HASPIN is recorded as 25%; with HCK it was 0%; in the assay with HIPK1, 0%; in the assay with HIPK2, 0%.
With `COc1cc2ncn(-c3cc(OCc4ccncc4)c(C(N)=O)s3)c2cc1OC` [GSK336313], the “%Inh” value in the assay on GRK2 worked out at 0%; in the assay with GRK3, 0%; in the assay with GRK4, 0%; in the assay with GRK7, 0%; in the assay on GSK3A it was 15%; in the assay on GSK3B (setting [1]) it was 7%. In addition, the “%Inh” value is 0% in the assay with HASPIN, 0% in the assay on HCK, 15% in the assay with HIPK1 and 0% with HIPK2.
Regarding `COc1cc2ncn(-c3cc(OCc4ccncc4Br)c(C(N)=O)s3)c2cc1OC` [GW854278], the “%Inh” value with GRK2 worked out at 5%; in the assay on GRK3, 0%; with GRK4, 35%; in the assay on GRK7, 4%; in the assay on GSK3A, 7%; in the assay with GSK3B (setting [1]), 0%. The “%Inh” value in the assay on HASPIN came to 5%; in the assay with HCK it was 3%; with HIPK1, 0%; with HIPK2, 4%.
In the case of `COC(=O)c1c(-c2ccccc2)c2cc(Br)ccc2c(=O)n1Cc1ccc(S(C)(=O)=O)cc1`, the “%Inh” value in the assay on GRK2 turned out to be 14%; in the assay with GRK3 it was 0%; in the assay with GRK4, 0%; in the assay with GRK7, 35%; in the assay on GSK3A it was 0%; with GSK3B (setting [1]), 19%. Further, the “%Inh” value with HASPIN is 31%; with HCK, 9%; in the assay with HIPK1 it was 33%; in the assay on HIPK2, 18%.
`O=C(Nc1n[nH]c2nc(-c3ccccc3)c(Br)cc12)C1CC1` [SB-708998]: the “%Inh” value in the assay with GRK2 was 12%; with GRK3 it was 0%; with GRK4, 14%; in the assay with GRK7 it was 0%; in the assay with GSK3A it was 90.3%; with GSK3B (1 µM), 15%. Also, the “%Inh” value in the assay with HASPIN, in the assay with HCK, with HIPK1 and with HIPK2 was 0% throughout.
For the compound `Nc1n[nH]c2ncc(-c3ccccc3)cc12` [SB-517081], the “%Inh” value amounted to 0% with GRK2; 22% in the assay with GRK3; 21% with GRK4; 0% in the assay with GRK7; 34% with GSK3A; 20% in the assay with GSK3B (1 µM). Also, the “%Inh” value in the assay with HASPIN, with HCK, in the assay with HIPK1 and in the assay on HIPK2 was 0% throughout.
Consider `Cc1nnc(-c2ccc(C)c(-c3ccc(C(=O)O)cc3)c2)o1` [GW608005], for which the “%Inh” value in the assay with GRK2 is on record as 0%; with GRK3 it was 0%; in the assay with GRK4, 0%; with GRK7 it was 0%; in the assay with GSK3A it was 7%; in the assay on GSK3B (setting [1]), 0%. Besides, the “%Inh” value with HASPIN, in the assay on HCK, in the assay with HIPK1 and in the assay on HIPK2 was 0% in each case.
With `CCC(=O)c1c(-c2ccccc2)c2cc(Cl)ccc2c(=O)n1Cc1cc(C(=O)NC2CC2)n(C)n1`, the “%Inh” value with GRK2 is on record as 0%; with GRK3 it was 23%; in the assay on GRK4 it was 0%; with GRK7 it was 12%; in the assay on GSK3A, 0%; in the assay on GSK3B (setting [1]) it was 13%. The “%Inh” value with HASPIN is 25%; in the assay with HCK it was 22%; with HIPK1, 0%; with HIPK2, 8%.
